Screening results from PubChem BioAssay.
Most compounds without a hit are left out; they make up all but 6.8% or so of the library.
Fluor 339 460 = intrinsic fluorescence of library compounds, ex339/em460 – biochemical, MLSMR library, data from DPM-DC assay, artefact control, profiling panel | compound autofluorescence, ex339/em460 nm, NADH buffer; stronger effect = higher value; 1 = no-compound wells, NADH background | fluorescence fold increase at 10 µM | 65,000 compounds, 5.5% hits | AID 709, 2007;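 active means at 10 µM, mean starting fluorescence two-fold or more over control wells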;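 further: signal is the first read of a kinetic run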
Spn MK inh = S. pneumoniae MK inhibitors, primary screen, biochemical, PK/LDH-coupled NADH absorbance; mevalonate kinase [Streptococcus pneumoniae D39]; purified MK, PK/LDH-coupled NADH absorbance 340 nm; inhibition, % at 10 µM; 65,000 compounds, 0.48% hits; AID 555, 2006;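 active means ranked among the strongest by inhibition in the single 10 µM screen, a fixed top-ranked set picked for dose follow-up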
PMK inhibit = S. pneumoniae PMK inhibitors, primary screen, biochemical, mevalonate pathway, pilot trial included. phosphomevalonate kinase (Streptococcus pneumoniae D39). purified PMK, PK/LDH-coupled NADH absorbance 340 nm. inhibition, % at 10 µM. 65,000 compounds, 0.49% hits. AID 539, 2006;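 active means top-ranked compounds by inhibition in the single 10 µM screen, taking a fixed number of the strongest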
NADH coupling = inhibitors of PK/LDH coupling enzymes, profiling panel, artefact control, biochemical, MLSMR library | coupled PK/LDH NADH assays, four targets | 65,000 compounds, 0.02% hits | IC50, µM (highest dose often 10 µM) | AID 774, 2007;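 active means single-dose screening hits from any of four coupled enzyme assays that gave an IC50 when retested across doses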;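 further: the DPM-DC format reads NADH fluorescence rather than 340 nm absorbance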
Spn DPM-DC inh = S. pneumoniae DPM-DC inhibitors, primary screen, biochemical, PK/LDH-coupled NADH fluorescence; purified DPM-DC; diphosphomevalonate decarboxylase (Streptococcus pneumoniae D39); calls only at 10 µM; 65,000 compounds, 0.49% hits;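 active means the 320 compounds with the highest percent inhibition in the single-dose primary screen, excluding strongly autofluorescent ones, cut at about 32% in these data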;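 further: kinetic rate of NADH fluorescence loss reporting ADP formed by the decarboxylase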
A340 absorber = compound light absorbance at 340 nm, profiling panel, artefact control, biochemical, MLSMR library, data from PS, PMK, MK assays; compound absorbance at 340 nm, fold over control; fold change at 10 µM; 65,000 tested, under 10 active; AID 708, 2007;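 active means at 10 µM dose, initial 340 nm absorbance at least 2 fold that of control wells; inactive means change under 2 fold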;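 further: initial absorbance extrapolated from kinetic A340 decline of NADH oxidation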
Numbers stand for hits; i = inactive; nt = no result given; + = active, no number.

SMILES	Fluor 339 460	Spn MK inh	PMK inhibit	NADH coupling	Spn DPM-DC inh	A340 absorber
Cc1ccccc1-c1coc2cc(O)ccc2c1=O	3.9	i	i	i	nt	i
COc1ccc2cc3cc(C(=O)NCc4ccccn4)oc3nc2c1	5.1	i	i	i	nt	i
CCOC(=O)CCCSc1nc2sc(C)c(C)c2c(=O)[nH]1	i	i	i	i	i	i
O=C(Nc1ccc(Cl)cc1C(=O)Nc1ccc(Br)cn1)c1ccco1	2.3	i	i	i	i	i
COc1ccc(C(=O)N2CCN=C2SCc2cccnc2)cc1OC	i	i	i	i	i	i
CCOC(=O)Nc1nnc(-c2ccccc2OC)s1	2.8	i	i	i	nt	i
Cc1sc2nc3ccc(N4CCCC4)nn3c(=O)c2c1C	2.1	i	i	i	nt	i
CC(=O)C(C)Oc1ccc2c3c(c(=O)oc2c1C)CCCC3 (centres undefined)	3.8	i	i	i	nt	i
CCCCNC(=O)c1cccc(C(=O)NCCCC)c1	i	i	i	i	i	i
COc1cc2c(cc1OC)C(c1ccc3c(c1)OCO3)C1=C(CC(C)(C)CC1=O)N2 (centres undefined)	4.88	i	i	i	nt	i
N#Cc1cc2cc3c(cc2nc1N1CCOCC1)OCO3	3.8	i	i	i	nt	i
CCCn1c(SCC(=O)c2cc(OC)ccc2OC)nnc1C(C)C	i	i	i	i	i	i
CCc1c(C)c2ccc(OCC(=O)OC(C)C)c(C)c2oc1=O	3.6	i	i	i	nt	i
O=C(Nc1ccc(-c2nc3ncccc3o2)cc1)c1ccc(Br)o1	i	i	i	i	nt	i
Clc1ccc(N2CCN(c3ncnc4c3oc3ccccc34)CC2)cc1	3.7	i	i	i	nt	i
COc1ccc(S(=O)(=O)N2CCCC(C(=O)NCc3ccco3)C2)cc1Cl (centres undefined)	i	i	i	i	i	i
CC1(C)CC(=O)C2=C(C1)N(c1cccc(O)c1)C1=C(C2)C(=O)CC(C)(C)C1	3.6	i	i	i	nt	i
CN(C(=O)C1CCCO1)c1nnc(-c2ccccn2)s1 (centres undefined)	4.8	i	i	i	nt	i
Cc1cc(C)nc(SCc2nc(N)nc(-c3ccccc3O)n2)n1	i	i	i	i	i	i
O=C(NCc1ccco1)Nc1ccc2nsnc2c1	2.4	i	i	i	nt	i
CCC(NC(=O)NCc1cccnc1)(C(F)(F)F)C(F)(F)F	i	i	i	i	i	i
O=C(CN1C(=O)C2C3C=CC(C3)C2C1=O)N1CCc2ccccc2C1 (centres undefined)	i	i	i	i	i	i
COc1ccc(S(=O)(=O)c2ccc(OC)c(OC)c2)cc1OC	i	i	i	i	i	i
CN(C(=O)c1ccncc1)c1nnc(-c2cccnc2)s1	i	i	i	i	i	i
Cc1c(NC(=O)CN2C(=O)c3ccccc3S2(=O)=O)c(=O)n(-c2ccccc2)n1C	i	i	i	i	i	i
SMILES	Fluor 339 460	Spn MK inh	PMK inhibit	NADH coupling	Spn DPM-DC inh	A340 absorber
CC(=O)N1C(C(=O)O)CSC1c1ccc(C)cc1 (centres undefined)	i	i	i	i	i	i
CC(C)(C)NC(=O)COC(=O)c1snc(C(=O)NC2CCCCC2)c1N	2.1	i	i	i	nt	i
COCCNC(=O)CSc1nc(-c2ccc(OC)c(OC)c2)cc(C(F)(F)F)n1	2.1	i	i	i	i	i
CCOc1ccc2nc(SC(C)C(N)=O)[nH]c2c1 (centres undefined)	i	i	i	i	i	i
CSc1nc2c(c(=O)[nH]1)C(c1ccncc1)C(C(=O)OC(C)C)=C(C)N2 (centres undefined)	i	i	i	i	i	i
CC1(C)Cc2c(C#N)c(NCCN3CCOCC3)nc(-c3ccco3)c2CO1	i	i	i	i	i	i
CCCn1c(NC(=O)c2cccc(S(=O)(=O)N3CCCC3)c2)nc2ccccc21	i	i	i	i	i	i
c1ccc(-c2noc(-c3cccc4ccccc34)n2)nc1	3.3	i	i	i	nt	i
